Here are results for 19 compounds from PubChem BioAssay (EPA / NIEHS).

A structure can be active in one record and inactive in another. Calls of active or inactive are those of the source. Rule for the calls: active = hit-call score of the fitted dose curve at least 0.9, where 1 is the maximum; inactive = score below 0.9.

Assay [1] is described as follows: ATG_CRE_CIS: Attagene CIS-FACTORIAL HepG2 Assay for human cAMP Responsive Element (CRE) binding protein 3 (AID 2282926). Particulars: HepG2 CRE cis-reporter, Attagene multiplexed mRNA; actives raise or lower the signal. In outline:
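Capillary electrophoresis of 6-FAM-labelled, HpaI-digested PCR products quantified reporter transcripts. These came from HepG2 transiently transfected with cis-element reporters and exposed to test chemicals for 24 hours, with DMSO defining baseline activity.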

Assay [2] is described as follows: ATG_CMV_CIS: Attagene CIS-FACTORIAL HepG2 Assay for human CMV (Internal Marker) (AID 2282928).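 Note: endpoint acts as a background internal control marker rather than a target.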 Particulars: HepG2 CMV promoter reporter, transcription factor profiling; actives raise or lower the signal. In outline: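 Fluorescence intensity of RT-PCR-derived reporter fragments, resolved by capillary electrophoresis, gives the signal. HepG2 liver cells bearing transfected cis-element reporters were treated 24 h; activity in either direction was fit relative to DMSO-treated controls.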

For assay [3], the target named is CCAAT/enhancer-binding protein beta (Homo sapiens) (UniProt P17676). The experiment in a line: ATG_C_EBP_CIS: Attagene CIS-FACTORIAL HepG2 Assay for human CCAAT/Enhancer Binding Protein (C/EBP) beta (AID 2282927). Particulars: HepG2 Attagene cis-factorial transcription factor reporter; actives raise or lower the signal. The gist of the method: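 Endogenous transcription factor activity in human liver HepG2 cells is inferred from induction of a CEBPB-linked reporter mRNA. Exposure lasts 24 h; activity is fitted in both directions relative to DMSO.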
CCAAT/enhancer-binding protein beta (Homo sapiens), sequence (P17676 whole entry, looked up): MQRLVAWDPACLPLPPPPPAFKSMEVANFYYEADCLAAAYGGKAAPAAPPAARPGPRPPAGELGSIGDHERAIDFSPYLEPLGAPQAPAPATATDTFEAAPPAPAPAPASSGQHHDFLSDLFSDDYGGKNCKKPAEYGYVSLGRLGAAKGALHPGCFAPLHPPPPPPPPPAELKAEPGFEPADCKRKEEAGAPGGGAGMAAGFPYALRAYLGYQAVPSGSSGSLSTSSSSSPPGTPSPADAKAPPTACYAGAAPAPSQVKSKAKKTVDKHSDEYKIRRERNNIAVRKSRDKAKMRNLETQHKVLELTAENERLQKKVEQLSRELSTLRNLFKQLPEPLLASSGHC

What is called AC50 is the concentration at which the activity in the assay is half-maximal. As for `Cc1cc(Cc2cc(C)cc(C(C)(C)C)c2O)c(O)c(C(C)(C)C)c1`, the AC50 was 23.7 µM (active) in assay [1] and 7.15 µM (active) in assay [2].
As to `O=C(C=C(O)C(F)(F)F)C(F)(F)F`, the compound was called inactive in assay [1] and in assay [2].
`CC(C)(O)C(=O)c1ccccc1`: the compound was called inactive in assay [1] and in assay [2].
For `CC(=O)CC(C)C`, the compound was classed as inactive in assay [1] and in assay [2].
For the compound `FC(F)(F)C(F)(F)C(F)(F)C(F)(F)I`, the compound was called inactive in assay [1], in assay [3] and in assay [2].
On to `C=CC(=O)OCC(CO)(COCC(COC(=O)C=C)(COC(=O)C=C)COC(=O)C=C)COC(=O)C=C`, for which the result in assay [1] and in assay [3] was inactive. Further, the AC50 in assay [2] is 2.97 µM (active).
As for `CC(C)(c1ccc(Oc2ccc(N)cc2)cc1)c1ccc(Oc2ccc(N)cc2)cc1`, the call in assay [1], in assay [3] and in assay [2] was inactive.
On to `Clc1ccc(Nc2nnc(Cc3ccncc3)c3ccccc23)cc1`, for which the compound was called inactive in assay [1] and in assay [2].
Turning to `COc1cc([N+](=O)[O-])ccc1N`, the compound was called inactive in assay [1] and in assay [2].
Regarding `Nc1cc(Cl)c(-c2cc(Cl)c(N)cc2Cl)cc1Cl`, the result in assay [1] was inactive. Further, in assay [2], the AC50 is 2.08 µM (active).
In the case of `CCc1ccccc1O`, the outcome in assay [1] and in assay [2] was inactive.
Take `O=C(Nc1ccc(Cl)c(Cl)c1)c1cc(Cl)cc(Cl)c1O`: the result in assay [1] and in assay [2] was inactive.
With `CCCCCCCCCCCC(=O)O`, the outcome in assay [1], in assay [3] and in assay [2] was inactive. The AC50 in assay [2] is 60 µM (active).
Consider `COC(=O)C(F)(F)C(F)(F)C(F)(F)F`, for which the call in assay [1] and in assay [2] was inactive.
As for `CC(C)c1c(C(=O)Nc2ccccc2)c(-c2ccccc2)c(-c2ccc(F)cc2)n1CC[C@@H](O)C[C@@H](O)CC(=O)O`, the call in assay [1], in assay [3] and in assay [2] was inactive. Also, the concentration at half-maximal activity (AC50) in assay [2] was 25.6 µM (active).
As for `CCc1cccc(CC)c1N(COC)C(=O)CS(=O)(=O)O`, the result in assay [1], in assay [3] and in assay [2] was inactive.
As to `C[C@]12CC[C@@H]3c4ccc(O)cc4CC[C@H]3[C@@H]1C[C@@H](O)[C@@H]2O`, the result in assay [1], in assay [3] and in assay [2] was inactive. For the same compound, in assay [2], the AC50 was 64.6 µM (active).
For the compound `CCCCC(CC)C(=O)OCCOCCOCCOCCOC(=O)C(CC)CCCC` (stereo not drawn), the compound was classed as inactive in assay [1] and in assay [2].
Take `O=P(O)(O)CCC(F)(F)C(F)(F)C(F)(F)C(F)(F)C(F)(F)C(F)(F)F`: the result in assay [1] and in assay [2] was inactive.
